PubChem BioAssay (NCI)
About 83,000 compounds went through this panel and 20% of them were active in at least one assay; those are over-represented in the sample as a whole.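 Interpretation: 100, growth as untreated; towards 0, rising growth inhibition; 0, no net growth; 0 to -100, cell death. Compounds scoring below 10 were considered active.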 Activity calls are given as the source filed them.

Legend:
Test in all cases: NCI-60 one-dose screen, 48 h (100 = growth as untreated, 0 = no growth, -100 = all killed)
Conditions in all cases: 10 µM unless noted
[1] = system: NCI-H23 lung
[2] = system: NCI-H226 lung
[3] = system: NCI-H322M lung
[4] = system: HOP-62 NSCLC
[5] = system: NCI-H460 lung
[6] = system: HOP-92 NSCLC
[7] = system: NCI-H522 lung
[8] = system: 786-0 renal
[9] = system: COLO 205 colon
[10] = system: DU-145 prostate
[11] = system: K-562 leukemia
[12] = system: MALME-3M melanoma
[13] = system: MDA-MB-231 breast
[14] = system: RXF 393 renal
[15] = system: SF-268 CNS
[16] = system: SF-295 CNS
[17] = system: SF-539 CNS
[18] = system: UACC-257 melanoma
[19] = system: M14 melanoma
[20] = system: A549/ATCC NSCLC

Measured: growth

COc1cc2oc(-c3cccc(NC(=O)c4cccc(Br)c4)c3)cc(=O)c2c(OC)c1OC
inactive: [1] 57.2% | [2] 73.7% | [3] 76.4% | [4] 55.5% | [5] 34.7% | [6] 47.5% | [7] 38.6% | [8] 59% | [9] 57.8% | [10] 54.4% | [11] 25.8% | [12] 53% | [13] 63.5% | [14] 54.9% | [15] 59.7% | [16] 40.9% | [17] 69% | [18] 83.8% | [19] 59%

CC/C(=C(/c1ccc(Cl)cc1)c1ccc(OCCN2CCCC2)cc1)c1ccc(OC)cc1
active: [11] 5%
inactive: [1] 52.9% | [2] 89% | [3] 79.7% | [4] 92.6% | [5] 37.6% | [6] 67% | [7] 82.7% | [8] 71.9% | [9] 64.7% | [10] 86.3% | [12] 79.8% | [13] 80.2% | [14] 67% | [15] 87.1% | [16] 66% | [17] 82.6% | [18] 74.8% | [19] 50.3%

O=C(/C=C/c1ccc(Cl)cc1)c1cccc(Nc2nc(Nc3ccccc3)nc(Nc3ccccc3)n2)c1
inactive: [1] 85.8% | [2] 96.9% | [3] 94.6% | [4] 85.2% | [5] 103% | [6] 24.1% | [7] 89.3% | [20] 81.8% | [8] 86.4% | [10] 121% | [11] 71.4% | [12] 95.6% | [13] 80.7% | [15] 113% | [16] 62.2% | [17] 116% | [18] 103% | [19] 94.2%
active: [14] -30.3%

CCN(CC)CCCN1C(=O)c2c(c(C)c3c(oc4cc(O)ccc43)c2C)C1=O
active: [5] -24.6% | [20] -74% | [8] -80.6% | [10] -61.7% | [11] -14.4% | [12] -80.4% | [13] -80.3% | [15] -41.4% | [19] -88.8%
inactive: [1] 104% | [2] 35.4% | [3] 92.5% | [4] 94.5% | [6] 93.7% | [7] 82.6% | [14] 75.7% | [16] 110% | [17] 96.4% | [18] 94.5%

O=C(O)c1ccc(-n2cc(/C=N/Nc3ccc(F)cc3)c(-c3cc4ccccc4oc3=O)n2)cc1
inactive: [1] 90.8% | [2] 101% | [3] 85.4% | [4] 84.3% | [5] 96.5% | [6] 81.5% | [7] 50.9% | [20] 92.9% | [8] 74.6% | [10] 91.2% | [11] 11.6% | [12] 79.8% | [13] 83.7% | [14] 113% | [15] 76.8% | [16] 72.1% | [17] 85.9% | [18] 107% | [19] 47.3%

O=S(=O)(NCCNc1nccc(-c2c(-c3cccc(F)c3)nc3occn23)n1)c1ccc(Br)cc1
inactive: [1] 87.9% | [2] 75.5% | [3] 82.1% | [4] 90.1% | [5] 68.5% | [6] 74.7% | [7] 81.8% | [8] 76.3% | [9] 85.4% | [10] 90.4% | [11] 69.1% | [12] 76.9% | [13] 82.3% | [14] 68.3% | [15] 90.7% | [16] 99.4% | [17] 92% | [18] 98.4% | [19] 79.8%

CN(Cc1ccc(C(F)(F)F)cc1)CC(O)C(=O)Nc1ccc(Cl)cc1 (centres undefined)
inactive: [2] 51.8% | [3] 42.4% | [5] 18.3% | [12] 12.8% | [13] 26% | [14] 12.9% | [15] 31.9% | [17] 21.9%
active: [1] -50.9% | [4] -37.8% | [6] -0.362% | [7] -51.4% | [8] -48.4% | [9] -68.6% | [10] -51.4% | [11] -36% | [16] -69.5% | [18] 1.78% | [19] -49.8%

CCOC(=O)Cn1c(O)c(N=Nc2ccc(S(N)(=O)=O)cc2)c2cc(Br)ccc21
inactive: [1] 77.1% | [2] 85.9% | [3] 77.7% | [4] 65% | [5] 44.1% | [6] 96.4% | [7] 70.8% | [20] 30.7% | [8] 99.2% | [10] 78.7% | [11] 65.4% | [12] 79.5% | [13] 67.6% | [14] 43.3% | [15] 97.2% | [16] 96.8% | [17] 16% | [18] 96.3% | [19] 87.8%

COc1cccc(/C=C/C(=O)c2cc3c(N)c(C(=O)Nc4ccccc4)sc3nc2C)c1
inactive: [1] 49.6% | [2] 55.3% | [3] 67.9% | [4] 13.6% | [6] 64.4% | [20] 34.3% | [10] 12% | [11] 13.3% | [12] 68.6% | [13] 17.1% | [15] 18.2% | [16] 44.8% | [18] 71.8% | [19] 29.9%
active: [5] -22.5% | [7] 7.06% | [8] -38.2% | [14] -74.6% | [17] -16%

N#Cc1nc(-c2ccccc2)oc1S(=O)(=O)N1CCOCC1
inactive: [1] 89.9% | [2] 102% | [3] 100% | [4] 97.9% | [5] 109% | [6] 108% | [20] 94.5% | [8] 88% | [10] 103% | [12] 39.6% | [13] 98.3% | [14] 91% | [15] 108% | [16] 98.5% | [17] 101% | [18] 92.8% | [19] 61.7%
active: [7] -55.5% | [11] 5.21%

O=C1/C(=C/c2ccc(F)cc2)COc2ccc(O)c(O)c21
inactive: [1] 44.3% | [2] 79.6% | [3] 39.9% | [5] 48.6% | [9] 28% | [10] 18.6% | [11] 10.6% | [15] 13.1% | [16] 75% | [18] 15.8% | [19] 37.5%
active: [4] 8.74% | [6] 6.21% | [7] -65.1% | [8] -47.6% | [12] -10.4% | [13] -12.1% | [14] -3.02% | [17] -62.1%

COc1ccc(-c2nc3c(c(-c4ccccc4)nn3-c3ccccc3)c(-c3ccc(N4CCN(C)CC4)cc3)c2C#N)cc1
inactive: [1] 98.6% | [2] 94.2% | [3] 97.5% | [4] 103% | [5] 101% | [6] 83.2% | [7] 94.4% | [8] 78.9% | [9] 114% | [10] 92.9% | [12] 94.6% | [13] 97.9% | [14] 76% | [15] 105% | [16] 107% | [17] 95.7% | [18] 95.5% | [19] 104%
active: [11] 8.47%

CC(C)(C)n1cc(-c2ccnc(NCCCNS(=O)(=O)c3ccc(F)cc3)c2)c(-c2cccc(F)c2)n1
inactive: [1] 67.5% | [2] 60.1% | [3] 91.3% | [4] 92.2% | [5] 36.1% | [6] 67.5% | [7] 57.2% | [8] 66.7% | [9] 32.6% | [10] 77.7% | [11] 18.1% | [12] 85.4% | [13] 75.6% | [14] 68% | [15] 74.3% | [16] 74% | [17] 68.7% | [18] 89.2% | [19] 53.8%

COc1ccc2nc3ccc(OC)cc3c(SCCCN)c2c1
inactive: [1] 74.5% | [2] 97.8% | [3] 114% | [4] 79.8% | [5] 110% | [6] 43.6% | [7] 57.7% | [20] 79.6% | [8] 49% | [10] 19.8% | [12] 95% | [13] 102% | [14] 49.1% | [15] 94.1% | [16] 95.9% | [17] 108% | [18] 105% | [19] 81%
active: [11] -33.6%

O=S(=O)(NCCCNc1nccc(-c2c(-c3ccc(F)c(O)c3)nc3occn23)n1)c1ccccc1
inactive: [1] 84.1% | [2] 115% | [3] 98.5% | [4] 102% | [5] 75.7% | [6] 71% | [7] 75.6% | [8] 123% | [9] 48.6% | [10] 90.5% | [11] 56.8% | [13] 57.7% | [14] 70.9% | [15] 97.3% | [16] 104% | [17] 105% | [18] 29.1% | [19] 17.2%
active: [12] -0.289%

CCN(CC)CCSc1nc(-c2ccccc2)c(C#N)c(=O)[nH]1
inactive: [1] 68.9% | [2] 116% | [3] 122% | [4] 55% | [5] 118% | [6] 120% | [7] 104% | [20] 113% | [8] 97.7% | [10] 112% | [11] 129% | [12] 140% | [13] 116% | [14] 118% | [15] 102% | [16] 105% | [17] 100% | [18] 111% | [19] 111%
